Screens (PubChem BioAssay)
Rows were chosen to be rich in hits. Some 4.1% of all compounds tested hit in one or more screens of this group.
DAX1 inh-1 = inhibits human nuclear receptor DAX1 | P51843 | HEK293 Gal4-DAX1 luciferase reporter, luminescence | inhibition, % at 6.75 µM | hit rate 0.99% among 340,000;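 active = inhibition above the mean over all tested compounds plus 3 SD, cut at about 4.2% in these data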;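 also: 0% = DAX1-transfected cells with DMSO and 100% = empty-vector control cells with DMSO; inhibition shows as a rise in luminescence from relieved DAX1 repression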
Target sequence (P51843 207-470 limits assumed): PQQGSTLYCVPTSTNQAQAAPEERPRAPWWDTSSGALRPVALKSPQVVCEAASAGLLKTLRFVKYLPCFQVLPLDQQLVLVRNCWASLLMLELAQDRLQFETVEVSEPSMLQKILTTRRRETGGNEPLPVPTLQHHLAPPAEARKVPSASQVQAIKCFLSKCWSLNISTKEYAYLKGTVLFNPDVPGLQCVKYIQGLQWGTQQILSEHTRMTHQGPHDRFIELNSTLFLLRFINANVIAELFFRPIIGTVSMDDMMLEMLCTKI
ssDAF12 agonist = S. stercoralis DAF-12 activation, primary screen; HEK293 ssDAF-12/GRIP1 lit1-tk-luc reporter, luminescence; % of 3 µM dafachronic acid response; activation, % at 6.8 µM; hit rate 1% among 370,000; AID 652126;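 active = activation above the mean over all tested compounds plus 3 SD, cut at about 0.9% in these data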;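 also: 0% = DMSO-only wells and 100% = 3 µM delta7-dafachronic acid wells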
DAX1 inh-2 = DAX1 (NR0B1) inhibition, primary screen; inhibition, % at 6.8 µM; HEK293T StAR-luciferase reporter, SF-1/DAX-1 repression relief; AID 652010; hit rate 1.1% among 370,000;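 active = inhibition above the mean over all tested compounds plus 3 SD, cut at about 3.6% in these data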;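 also: 0% = DAX-1 cells with DMSO and 100% = cells lacking DAX-1 with DMSO; higher inhibition means more luminescence from relief of DAX-1 repression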
hgDAF12 agonist = hgDAF-12 agonism, primary luciferase screen; HEK293 GAL4-hgDAF12 UAS-luciferase reporter, agonist luminescence; normalized to butyrate control; activation, % at 6.8 µM; hit rate 1.8% among 370,000; AID 687014;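 active = activation above a cutoff set at the mean of all screened compounds plus 3 SD, cut at about 10% in these data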;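 also: 0% = DMSO wells and 100% = sodium butyrate wells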
hcDAF-12 act = activators of H. contortus DAF-12 nuclear receptor; HEK293 hcDAF-12 lit1-tk-luc reporter, luminescence; 0% DMSO, 100% Δ7-dafachronic acid; activation, % at 6.8 µM; hit rate 1.4% among 370,000; AID 652067;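 active = activation above the mean of all tested compounds plus 3 SD, cut at about 5.5% in these data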;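 also: 100% = response to 3 µM Δ7-dafachronic acid high control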
DAX1 inh confirm = NR0B1 (human) inhibition, confirmation. shares compounds with DAX1 inh-2. HEK293T StAR-promoter luciferase reporter, SF-1/DAX-1 repression. inhibition, % at 6.8 µM. hit rate 87% among 2,400. AID 652134;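 active = inhibition above the average of every tested compound plus 3 SD, cut at about 3.8% in these data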;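 also: 0% = DAX-1 cells with DMSO and 100% = no DAX-1 control cells with DMSO; active compounds raise luminescence by relieving repression of the StAR reporter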
Target sequence (P51843 whole entry, looked up): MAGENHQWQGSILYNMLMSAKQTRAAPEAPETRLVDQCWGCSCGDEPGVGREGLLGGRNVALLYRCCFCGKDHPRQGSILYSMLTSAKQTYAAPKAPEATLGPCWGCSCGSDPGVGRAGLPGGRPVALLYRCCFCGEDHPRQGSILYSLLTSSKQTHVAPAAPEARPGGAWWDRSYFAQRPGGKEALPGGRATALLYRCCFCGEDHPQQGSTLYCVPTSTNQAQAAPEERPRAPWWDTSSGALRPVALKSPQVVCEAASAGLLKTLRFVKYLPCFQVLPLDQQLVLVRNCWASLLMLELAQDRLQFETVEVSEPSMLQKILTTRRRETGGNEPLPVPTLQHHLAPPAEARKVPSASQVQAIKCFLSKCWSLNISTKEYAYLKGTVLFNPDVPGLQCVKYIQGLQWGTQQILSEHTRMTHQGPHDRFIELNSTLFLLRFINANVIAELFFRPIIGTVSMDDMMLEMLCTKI
SF1 AF2mut Luc = counter-screen for DAX1 inhibitors: nonselective inhibitors with SF-1 AF2 mutant; hit rate 78% among 2,400; shares compounds with DAX1 inh-2; inhibition, % at 6.8 µM; HEK293 StAR-luciferase, luminescence;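 active = inhibition above the mean of all tested compounds plus 3 SD, cut at about 3% in these data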;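 also: 0% = DAX-1 transfected cells with DMSO and 100% = cells without DAX-1 with DMSO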
LXRb hcDAF ctr = LXR-beta agonism as hcDAF-12 counter-screen; 3,400 tested, under 10 active; HEK293 Gal4-LXR tk-luc reporter, luminescence, 24 h; normalized: DMSO 0%, positive control 100%; shares compounds with hcDAF-12 act; AID 743027; activation, % at 6.8 µM;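 active = mean percent activation of the reporter above a cutoff set as the average over tested compounds plus their standard deviation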
hcDAF12 conf = hcDAF-12 agonism, confirmation assay; shares compounds with hcDAF-12 act; HEK293 hcDAF-12 lit1-tk-luc reporter, luminescence; % of Δ7-dafachronic acid response; activation, % at 6.8 µM; hit rate 61% among 3,400; AID 743032;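 active = mean activation across triplicate tests above the threshold derived from the earlier primary screen, cut at about 5.5% in these data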;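 also: 0% = DMSO only wells and 100% = 3 µM Δ7-dafachronic acid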
An asterisk follows results filed as active; · = not tested or not shown.

SMILES | DAX1 inh-1 | ssDAF12 agonist | DAX1 inh-2 | hgDAF12 agonist | hcDAF-12 act | DAX1 inh confirm | SF1 AF2mut Luc | LXRb hcDAF ctr | hcDAF12 conf
N/C(=N\OC(=O)/C=C/c1ccccc1Cl)c1ccccn1 | -2.7 | 0.2 | 6.2* | 8.0 | 7.0* | 17.7* | 6.1* | 1.7 | 8.5*
O=C(O)c1ccc(N/N=C/c2cc3cc4c(cc3nc2Cl)OCCO4)cc1 | -5.1 | 2.9* | 7.3* | 24.2* | 11.7* | 25.3* | 9.6* | 3.1 | 20.5*
N#Cc1ccsc1NC(=O)CSc1nncs1 | 1.4 | 0.5 | 8.4* | 16.5* | 9.4* | 11.3* | 5.2* | 1.3 | 11.2*
COCC(=O)Nc1ccc2c(c1)OCO2 | -2.6 | -1.3 | -0.4 | -2.2 | -0.7 | · | · | · | ·
CC(=O)Nc1cccc2c1Cc1ccccc1-2 | 0.6 | · | · | · | · | · | · | · | ·
N/C(=N\OC(=O)/C=C/c1ccc(Br)cc1)c1ccccn1 | -0.4 | 2.2* | 4.7* | 12.3* | 8.0* | 9.3* | 7.0* | 1.1 | 8.3*
CC(C)CC(=O)C1CCCN(C(=O)c2ccc3oc(Cc4ccccc4)nc3c2)C1 (stereo not drawn) | -0.4 | -1.3 | -0.5 | -1.8 | -0.4 | · | · | · | ·
Cc1cccc(/C=N/Nc2nncc3ccccc23)c1 | 0.5 | 0.7 | 14.3* | 17.9* | 12.5* | 12.0* | 4.9* | 2.0 | 11.6*
O=C(NCCCCC(NC(=O)c1ccccc1)C(=O)O)OCc1ccccc1 (stereo not drawn) | · | -1.6 | 0.0 | -2.5 | 2.2 | · | · | · | ·
COc1ccc(NC(=O)c2[nH]c(C)c(C(C)=O)c2C)cc1 | 0.5 | 1.7* | 4.7* | 11.4* | 10.9* | 6.5* | 6.8* | 0.7 | 10.2*
Cc1cc(N/C=C/C(=O)c2cccs2)ccc1F | 6.5* | 2.1* | 5.2* | 23.8* | 10.2* | 17.5* | 9.5* | 1.6 | 15.8*
Cc1cc(C(=O)NC2CCC(C)CC2)c(C)o1 (stereo not drawn) | 3.1 | 0.2 | 7.5* | 8.4 | 12.6* | 13.5* | 6.7* | 1.0 | 7.7*
Cn1c(=NC(=O)COc2ccccc2)sc2ccccc21 | 4.7* | 0.1 | 4.7* | 12.5* | 7.9* | 7.5* | 5.1* | 0.4 | 3.1
CC(C)Oc1ccc(C(=O)NC2=NCCS2)cc1 | -0.1 | 0.4 | 9.9* | 22.3* | 7.5* | 13.6* | 8.1* | 1.1 | 4.4
COc1cccc(NC(=O)Nc2nccc(C)n2)c1 | -1.7 | -0.2 | 5.0* | 13.1* | 8.1* | 12.6* | 5.3* | 1.4 | 3.6
Cc1ccc(S(=O)(=O)N2CCN(C(=O)C(Cc3ccccc3)NC(=O)c3ccccc3)CC2)cc1 (stereo not drawn) | -0.5 | -0.7 | 1.2 | -2.3 | -1.3 | · | · | · | ·
Nc1nc(Cl)nc2c1ncn2[C@@H]1O[C@H](CO)[C@@H](O)[C@@H]1F | · | -1.6 | -4.2 | -5.5 | -3.5 | · | · | · | ·
C[C@]12Cc3ccccc3C1CC1=N[C@@H](C3CCCCC3)O[C@@]13C[C@@H]2C(=O)N3C1CCN(Cc2ccccc2)CC1 (stereo partly drawn) | · | -0.5 | -0.4 | 1.1 | 0.2 | · | · | · | ·
O=C(O)c1ccc(N/N=C/c2ccc(-c3ccccc3)cc2)cc1 | 5.5* | 1.3* | 7.7* | 12.6* | 7.6* | 19.3* | 8.5* | 1.2 | 6.2*
O=C(COc1ccccc1)Nc1cc(S(=O)(=O)N2CCOCC2)ccc1N1CCCC1 | 0.3 | -1.1 | -1.6 | -1.7 | -1.2 | · | · | · | ·
COC(=O)c1ccc(NC(=O)COC(=O)CSc2nc(C)cc(C)n2)cc1 | -0.1 | -1.1 | -0.7 | 1.2 | -1.3 | · | · | · | ·
COc1ccc(CCN2CCCC(CN(C)C(=O)c3ccoc3)C2)cc1 (stereo not drawn) | 0.4 | -0.5 | 10.0* | 12.6* | 7.2* | 8.8* | 5.5* | 0.4 | 1.7
C/C(=N\NC(=O)c1c[nH]c2ccccc12)c1ccccn1 | 0.7 | -0.3 | 0.8 | 7.4 | 3.9 | · | · | · | ·
COc1ccc(-c2csc(-c3ccccc3)n2)c(OC)c1 | 4.6* | 2.4* | 8.9* | 21.5* | 15.0* | 18.5* | 8.5* | 1.9 | 10.6*
Cc1cc(C(=O)CSc2nnc(-c3ccccc3)n2C)c(C)n1C | -0.5 | -1.1 | -0.1 | -1.0 | 1.0 | · | · | · | ·
SMILES | DAX1 inh-1 | ssDAF12 agonist | DAX1 inh-2 | hgDAF12 agonist | hcDAF-12 act | DAX1 inh confirm | SF1 AF2mut Luc | LXRb hcDAF ctr | hcDAF12 conf
O=S(=O)(Nc1ccc2oc(-c3ccccc3)nc2c1)c1ccccc1 | -1.7 | -1.6 | 0.1 | 3.0 | -1.2 | · | · | · | ·
COc1cccc(-c2nn(C)c3sc(C(=O)NCc4ccco4)cc23)c1 | -0.1 | -1.3 | -1.5 | 1.7 | 0.2 | · | · | · | ·
O=C(Nc1ccncc1)c1cc2ccccc2cc1O | 1.6 | -0.3 | 6.2* | 12.4* | 6.7* | 7.3* | 5.8* | 0.9 | 6.3*
O=C(CN1C(=O)CCSc2ccccc21)Nc1cccc(Cl)c1F | · | -1.7 | -1.2 | 0.0 | -1.0 | · | · | · | ·
COC(=O)c1ccc(N2CCC(C)CC2)c(N)c1 | 1.9 | -0.4 | 1.3 | 3.9 | 2.2 | · | · | · | ·
Cc1ccc(SCc2cn3c(C)csc3n2)cc1 | -0.4 | 0.8 | 5.2* | 11.9* | 8.0* | 17.1* | 7.0* | 1.8 | 7.8*
O=C(/C=C/Nc1ccccc1C(F)(F)F)c1ccco1 | 1.5 | 1.1* | 4.9* | 19.1* | 10.5* | 13.3* | 8.3* | 1.5 | 9.1*
C/C(=N\NC(=O)c1ccccc1O)c1ccc(NC(=O)c2ccccc2)cc1 | 0.0 | -0.3 | 6.0* | 11.6* | 7.4* | 2.8 | 2.3 | -0.1 | 2.2
CC(C)C[C@@H]1COc2cc(NCCO)ccc2S(=O)(=O)N1 | · | 0.1 | 0.7 | 0.4 | 1.6 | · | · | · | ·
Cc1ccc(OCc2ccc(C(=O)Nc3nccs3)o2)cc1 | -1.5 | -1.0 | 0.2 | 3.6 | 0.1 | · | · | · | ·
Cn1nc(C(C)(C)C)cc1C(=O)NCc1ccc2c(c1)OCO2 | -2.0 | -2.0 | -7.4 | -5.3 | -6.0 | · | · | · | ·
O=C([C@@H]1C[C@H]1c1ccccc1)N1CC[C@H]2[C@H](CCCN2Cc2ccccc2)C1 | · | -1.4 | -0.6 | -2.0 | -0.1 | · | · | · | ·
CC(C)[C@H](NC(=O)OC(C)(C)C)c1cc(C(=O)N[C@@H](C)c2ccccc2)c(N)s1 | · | -0.6 | 1.6 | 5.7 | -1.1 | · | · | · | ·
CC1CCC(NC(=O)C(=O)Nc2ccc3c(c2)OCO3)CC1 (stereo not drawn) | 1.6 | 0.2 | 7.8* | 4.9 | 7.0* | 8.9* | 8.8* | 1.1 | 5.7*
CCC(=O)c1ccc(/C=C/c2nc3ccccc3n2C)o1 | -0.4 | 1.4* | 4.7* | 24.9* | 6.9* | 8.8* | 5.4* | 1.4 | 6.7*
